Experimental data taken from PubChem BioAssay (NCATS).
Inconclusive results are not listed. Activity calls are given as the source filed them. Unless noted, the call rests on the fitted dose curve; in most records, active means well fitted curve in either direction with a large enough effect (not every such curve was filed as active); inconclusive means small, poorly fitted or top-dose-only effect, or another doubt; inactive means flat fitted curve, though single readings scatter.

target: Mitogen-activated protein kinase 10 (Mus musculus) (UniProt Q61831); assay: JNK3 AlphaScreen Assay (AID 530); details: JNK3 lysate, c-Jun phosphorylation; series mostly up to 57.1 µM; activity change, negative = inhibition: at the top concentration;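 further: kinase came from lysate of stimulated human HepG2 cells; signal reports phosphorylation of biotinylated GST-cJun 1-79 at Ser73 with 10 µM ATP; on the % scale 0 is the no-effect control and ±100 the full control effect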
Procedure, shortened: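 qHTS titrations with 15 min compound pre-incubation before adding ATP (10 uM final). Read-out: AlphaScreen of Ser73-phosphorylated biotin-GST-cJun using HepG2 lysate JNK3 activated by IL-1β and TNFα.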

Activity change, negative = inhibition, inactive:
CO[C@]1(C2=NCCN2)COc2ccccc2O1 4.64%
CCNCCCNCCCNCCCNCC 14.7%
CCCCCCCCCCCC(=O)O[C@H](CC(=O)O)C[N+](C)(C)C -10.7%
Cc1c(C(=O)NN2CCOCC2)nn(-c2ccc(Cl)cc2Cl)c1-c1ccc(I)cc1 -12.4%
CCCN(CCC)C[C@@H]1CCCCN1CCNC(=O)N1c2ccccc2C(=O)Nc2cccnc21 9.63%
CCN(CC)C[C@@H]1CCCCN1CC(=O)N1c2ccccc2C(=O)Nc2cccnc21 -19.7%
C[C@H](N)C(=O)O -14.7%
CCOC(=O)C1=C(C)NC(c2ccccc2)=C(C(=O)OCc2ccc([N+](=O)[O-])cc2)[C@@H]1C#Cc1ccccc1 3.83%
N[C@@H](Cn1cc(I)c(=O)n(Cc2ccc(C(=O)O)cc2)c1=O)C(=O)O -61.7%
CS(=O)(=O)Nc1c(O)ccc2c1CCC[C@H]2C1=NCCN1 -16.9%
CC(=O)N[C@@H](C(=O)O)C(C)(C)SN=O 16.7%

Potency, inactive:
CC(C)(C)NC[C@H](O)c1ccc(O)c(CO)c1
Cc1ccc(/C(=C/CN2CCCC2)c2ccccn2)cc1
Fc1ccc(C(c2ccc(F)cc2)N2CCN(C/C=C\c3ccccc3)CC2)cc1
CC(=O)Nc1ccc(OC[C@@H](O)CNC(C)C)cc1
N[C@@H](C(=O)O)c1ccc(C(=O)O)cc1
CC(C)NC[C@@H](O)COc1cccc2[nH]ccc12
COc1cc([C@@H]2c3cc4c(cc3[C@@H](O[C@@H]3O[C@H]5CO[C@@H](C)O[C@@H]5[C@@H](O)[C@H]3O)[C@@H]3COC(=O)[C@@H]23)OCO4)cc(OC)c1O

target: 3',5'-cyclic-AMP phosphodiesterase 4B (Homo sapiens) (UniProt Q07343); assay: qHTS Assay for Inhibitors of PDE-IV (AID 607; active means well fitted activation curve with a large enough effect in the main read-out, with a control signal flat, not every such curve was filed as active; further: % of control where 0% means no effect); details: HEK293 ACTOne CNG channel cells, membrane potential fluorescence; series mostly up to 22.9 µM; activation (PDE inhibition): at the top concentration
Sequence (Q07343 whole entry, looked up): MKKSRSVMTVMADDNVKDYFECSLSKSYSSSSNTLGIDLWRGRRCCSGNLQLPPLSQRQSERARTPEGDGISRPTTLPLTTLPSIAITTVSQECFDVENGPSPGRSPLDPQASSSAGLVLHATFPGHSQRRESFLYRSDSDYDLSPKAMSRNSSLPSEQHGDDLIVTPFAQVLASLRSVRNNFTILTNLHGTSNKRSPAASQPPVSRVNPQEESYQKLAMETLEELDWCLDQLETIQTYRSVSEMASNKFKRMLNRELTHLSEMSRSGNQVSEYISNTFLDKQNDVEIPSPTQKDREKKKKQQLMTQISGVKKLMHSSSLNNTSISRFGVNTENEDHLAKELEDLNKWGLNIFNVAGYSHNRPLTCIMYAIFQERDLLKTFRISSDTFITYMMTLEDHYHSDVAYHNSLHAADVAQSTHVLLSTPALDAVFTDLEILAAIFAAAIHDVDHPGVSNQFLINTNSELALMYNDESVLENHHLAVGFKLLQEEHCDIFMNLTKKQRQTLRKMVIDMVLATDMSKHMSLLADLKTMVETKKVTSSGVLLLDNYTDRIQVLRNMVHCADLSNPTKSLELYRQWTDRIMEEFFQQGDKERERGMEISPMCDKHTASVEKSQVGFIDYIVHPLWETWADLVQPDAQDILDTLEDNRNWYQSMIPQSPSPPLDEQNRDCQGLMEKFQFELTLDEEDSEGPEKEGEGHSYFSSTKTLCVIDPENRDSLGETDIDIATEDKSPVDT
Procedure, shortened: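 Cell-based read-out of cAMP via a modified cyclic nucleotide-gated channel and membrane potential dye (535/590 nm) in HEK293 cells expressing PDE4 endogenously. Compounds tested up to 22.9 uM final; 100 uM RO 20-1724 reference.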

Activation (PDE inhibition), inactive:
CO[C@]1(C2=NCCN2)COc2ccccc2O1 5.3%
CCNCCCNCCCNCCCNCC 6.56%
CCCCCCCCCCCC(=O)O[C@H](CC(=O)O)C[N+](C)(C)C -28.1%
Cc1c(C(=O)NN2CCOCC2)nn(-c2ccc(Cl)cc2Cl)c1-c1ccc(I)cc1 5.4%
Cc1ccc(/C(=C/CN2CCCC2)c2ccccn2)cc1 13.9%
CCN(CC)C[C@@H]1CCCCN1CC(=O)N1c2ccccc2C(=O)Nc2cccnc21 8.62%
N#C/C(=C\c1ccc(O)c(O)c1)C(N)=O 4.58%
C[C@H](N)C(=O)O -41.7%
CCOC(=O)C1=C(C)NC(c2ccccc2)=C(C(=O)OCc2ccc([N+](=O)[O-])cc2)[C@@H]1C#Cc1ccccc1 5.48%
CS(=O)(=O)Nc1c(O)ccc2c1CCC[C@H]2C1=NCCN1 -9%
CC#C[C@]1(O)CC[C@H]2[C@@H]3CCC4=CC(=O)CCC4=C3[C@H](c3ccc(N(C)C)cc3)C[C@@]21C -0.0698%
CC(=O)N[C@@H](C(=O)O)C(C)(C)SN=O 3.2%
Cc1c(-c2ccc(Cl)cc2)noc1C1CCN(CCc2ccccc2)CC1 -2.09%

Potency, inactive:
CC(C)(C)NC[C@H](O)c1ccc(O)c(CO)c1
Fc1ccc(C(c2ccc(F)cc2)N2CCN(C/C=C\c3ccccc3)CC2)cc1
CC(=O)Nc1ccc(OC[C@@H](O)CNC(C)C)cc1
COc1ccccc1N1CCN(C[C@@H](O)COc2cccc3ccccc23)CC1
N[C@@H](C(=O)O)c1ccc(C(=O)O)cc1
CC(C)NC[C@@H](O)COc1cccc2[nH]ccc12
COc1cc([C@@H]2c3cc4c(cc3[C@@H](O[C@@H]3O[C@H]5CO[C@@H](C)O[C@@H]5[C@@H](O)[C@H]3O)[C@@H]3COC(=O)[C@@H]23)OCO4)cc(OC)c1O
